Reference: PubChem BioAssay (NCATS)
Several values for one entry are separate records, joined by “and”; a condition that tells them apart may be missing. Equal entries are not always repeated. Results filed as inconclusive are left out. Activity calls are given as the source filed them. Unless noted, calls come from the whole dose curve; as a rule, active = well fitted curve in either direction with a large enough effect (not every such curve was filed as active); inconclusive = small, poorly fitted or top-dose-only effect, or another doubt; inactive = flat fitted curve, though single readings scatter.

Assays:
[1] = AP1 Signaling Pathway (AID 357); details: ME-180 AP-1-bla reporter, EGF-induced, beta-lactamase ratio, 5 h;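 note: ME-180 reporter cells stimulated with EGF at its EC50 level; % is set by controls: 0 for no effect and ±100 for the full control effect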
In short: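 A ratiometric CCF4 readout (405 nm excitation; 460 and 530 nm emission) quantified AP-1-driven beta-lactamase in ME-180 cells after 5 h with compound and EC50 EGF; AC50 values were derived for activators and inhibitors.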

[2] = target: Glucocorticoid receptor (Homo sapiens) (UniProt P04150); assay: GR-EFC Redistribution (AID 451; calls by dose curve; note: potency is the fitted concentration of half-maximal effect); details: CHO-K1 GR-EFC translocation, beta-gal luminescence, 2 h
In short: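 CHO-K1 cells expressing nuclear EA and GR-ED fragments of b-gal; compounds titrated up to 46 uM final, 2 h at 37 C. GR nuclear translocation read as complemented b-gal luminescence after 1 h RT detection.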

[3] = target: Mitogen-activated protein kinase 10 (Mus musculus) (UniProt Q61831); assay: JNK3 AlphaScreen Assay (AID 530);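 note: kinase came from lysate of stimulated human HepG2 cells; signal reports phosphorylation of biotinylated GST-cJun 1-79 at Ser73 with 10 µM ATP; % is set by controls: 0 for no effect and ±100 for the full control effect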
In short: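 qHTS format: compounds tested as titrations against IL-1beta/TNF-alpha-activated HepG2 lysate JNK3 with biotin-GST-cJun substrate and 10 uM ATP at room temperature. Loss of anti-phospho-cJun AlphaScreen signal indicates inhibition.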

[4] = target: 3',5'-cyclic-AMP phosphodiesterase 4B (Homo sapiens) (UniProt Q07343); assay: qHTS Assay for Inhibitors of PDE-IV (AID 607; active = well fitted activation curve with a large enough effect in the main read-out, with a control signal flat, not every such curve was filed as active; note: % of control where 0% means no effect)
In short: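 Cell-based read-out of cAMP via a modified cyclic nucleotide-gated channel and membrane potential dye (535/590 nm) in HEK293 cells expressing PDE4 endogenously. Compounds tested up to 22.9 uM final; 100 uM RO 20-1724 reference.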

[5] = qHTS Assay for Lipid Storage Modulators (AID 1519; calls by dose curve); details: Drosophila S3 cells, BODIPY lipid droplet/cell ratio, laser cytometry, cells loaded with oleic acid
In short: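 Cells seeded at 5,000 per well were treated with compounds over a concentration series and loaded with oleic acid (400 uM, as added). Lipid droplet fluorescence (488 nm excitation, 500-530 nm channel) was read by laser-scanning cytometry and normalized to 20 uM Triacsin C.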

[6] = NFAT Signaling Pathway (AID 444); details: Jurkat NFAT-bla M1, carbachol, beta-lactamase ratio, 5 h;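 note: carbachol stimulus at about its EC50 of 1 µM final; % is set by controls: 0 for no effect and ±100 for the full control effect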
In short: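 Jurkat cells with NFAT-driven β-lactamase reporter and co-expressed M1 receptor, stimulated with carbachol (final 1 uM, ~EC50), compound titration, 5 h at 37 °C. CCF4 loaded 1 h at RT; 460/530 nm ratio gave %activity and AC50.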

[7] = Stat Signaling Pathway (AID 446); details: ME-180 SIE beta-lactamase reporter, IL-6 stimulated, 5 h;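 note: ME-180 cervical cancer cells given 40 pM IL-6 alongside compound; SIE-controlled beta-lactamase reporter measured as 460/530 nm FRET emission ratio; % is set by controls: 0 for no effect and ±100 for the full control effect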
In short: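 Reporter line: ME-180 cervical carcinoma, SIE-beta-lactamase. Treatment: compound with 40 pM IL-6, 5 hrs, 37 C, in low-serum OPTI-MEM with 10 mM HEPES pH 7.3. Detection: 460/530 nm fluorescence.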

[8] = target: Ubiquitin carboxyl-terminal hydrolase 1 (Homo sapiens) (UniProt O94782); assay: Inhibitors of USP1/UAF1: Pilot qHTS (AID 504865; active = well fitted curve in the direction sought with a large enough effect; an effect the other way counts as inactive or inconclusive;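 note: rhodamine fluorescence freed from ubiquitin-rhodamine substrate followed over time; top concentration of the series differs between compounds; % is set by controls: 0 for no effect and ±100 for the full control effect; nearly all actives have a fitted effect of over 35% in size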)
In short: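 USP1/UAF1 complex at 1 nM preincubated 15 min at room temperature with compound, then Ub-Rho substrate added at 150 nM final. Fluorescence (480/540 nm) read kinetically in 50 mM HEPES pH 7.8, 0.5 mM EDTA, 1 mM TCEP, 0.1 mg/ml BSA, 0.01% Tween-20.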

[9] = target: Cytochrome P450 1A2 (Homo sapiens) (UniProt P05177); assay: p450-cyp1a2 (AID 410; calls by dose curve; note: potency is the fitted concentration of half-maximal effect;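 for activity change, negative = inhibition: -100% = full effect of reference inhibitor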)
In short: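 Inhibition was calculated relative to 57 uM furafylline (full inhibition). The reaction used human CYP1A2 at 20nM with Luciferin-ME at its Km, 100uM, driven by an NADPH-regenerating system for 60 min at room temperature.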

[10] = target: Glucocorticoid receptor (Homo sapiens) (UniProt P04150); assay: GR-GFP Redistribution (AID 450;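 active = compounds whose dose series gives a full or clear partial fitted curve of increased nuclear translocation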; note: potency is the fitted concentration of half-maximal effect); details: U2OS GR-GFP nuclear translocation, laser cytometry, 2 h
[11] = target: alpha-glucosidase (Oryza sativa, rice) (UniProt Q653V4); assay: Counterscreen for Glucocerebrosidase Inhibitors: qHTS Assay for Rice alpha-Glucosidase at pH 5.0 (AID 997; active = well fitted curve in the direction sought with a large enough effect; an effect the other way counts as inactive or inconclusive;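 note: 0% = full activity with enzyme and -100% = basal without enzyme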)
In short: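 Rice alpha-glucosidase (4 nM final) with 400 uM 4-methylumbelliferyl-alpha-D-glucopyranoside in citrate buffer pH 5.0, 20 min at room temperature, stopped at pH 10; fluorescence 365/440 nm, compounds 0.7 nM–77 uM, AC50 from Hill fits.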

[12] = target: ATP-dependent 6-phosphofructokinase (Trypanosoma brucei brucei) (UniProt O15648); assay: qHTS Assay to Find Inhibitors of T. brucei phosphofructokinase: hit validation (AID 492961; active = well fitted curve in the direction sought with a large enough effect; an effect the other way counts as inactive or inconclusive; note: % is set by controls: 0 for no effect and ±100 for the full control effect)
In short: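 Luminescence from ADP-Glo reports ADP generated as T. brucei PFK (1.25 nM) phosphorylates 0.5 mM fructose-6-phosphate using 0.1 mM ATP. Reactions ran 45 min at room temperature, pH 8.0.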

[13] = target: Luciferin 4-monooxygenase (Photinus pyralis) (UniProt P08659); assay: Biochemical firefly luciferase enzyme assay for NPC (AID 624030; active = well fitted curve in the direction sought with a large enough effect; an effect the other way counts as inactive or inconclusive;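 note: purified P. pyralis luciferase at 10 nM with luciferin and ATP substrate; 0% = DMSO and -100% = full luciferase inhibition by PTC124 control; nearly all actives have a fitted effect of over 70% in size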)
In short: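 Purified P. pyralis luciferase at 10 nM in 50 mM Tris Acetate (final), luminescence read within 5 minutes of enzyme addition to compounds. Activity normalised to PTC124 versus DMSO; concentration-response curves classed by r2, magnitude and activity.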

[14] = qHTS profiling for inhibitors of Plasmodium falciparum proliferation (AID 504749; active = well fitted curve in the direction sought with a large enough effect; an effect the other way counts as inactive or inconclusive; note: nearly all actives have a fitted effect of over 60% in size; note: potency is the fitted concentration of half-maximal effect;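 for activity, negative = inhibition: 0% = DMSO vehicle and full inhibition = artemisinin control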); details: P. falciparum in erythrocytes, SYBR Green DNA, 72 h; parasite line B
In short: (§1)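 Readout was DNA-dye fluorescence from lysed cultures, ex 485/em 535 nm. Parasitized red cells had grown 72 h with compound; data scaled between 0.29 uM artemisinin and DMSO wells and corrected using vehicle-only plates.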

[15] = test system: AS120; assay: as above; details: P. falciparum in erythrocytes, SYBR Green DNA, 72 h; series mostly up to 28.7 µM
In short: as §1

[16] = test system: CP238; assay: as above; details: P. falciparum in erythrocytes, SYBR Green DNA, 72 h; series mostly up to 12.8 µM
In short: as §1

[17] = test system: CP250; assay: as above; details: P. falciparum in erythrocytes, SYBR Green DNA, 72 h; series mostly up to 12.8 µM
In short: as §1

[18] = test system: CP262; assay: as above; details: P. falciparum in erythrocytes, SYBR Green DNA, 72 h; series mostly up to 12.8 µM
In short: as §1

[19] = test system: CP265; assay: as above; details: P. falciparum in erythrocytes, SYBR Green DNA, 72 h; series mostly up to 12.8 µM
In short: as §1

[20] = test system: FAB9; assay: as above; details: P. falciparum in erythrocytes, SYBR Green DNA, 72 h; series mostly up to 12.8 µM
In short: as §1

[21] = at 7.69 µM (top of the series) unless noted
[22] = measured here: cell count channel max response
[23] = measured here: lipid channel max response

Chain of 3',5'-cyclic-AMP phosphodiesterase 4B (Homo sapiens) (Q07343 whole entry, looked up): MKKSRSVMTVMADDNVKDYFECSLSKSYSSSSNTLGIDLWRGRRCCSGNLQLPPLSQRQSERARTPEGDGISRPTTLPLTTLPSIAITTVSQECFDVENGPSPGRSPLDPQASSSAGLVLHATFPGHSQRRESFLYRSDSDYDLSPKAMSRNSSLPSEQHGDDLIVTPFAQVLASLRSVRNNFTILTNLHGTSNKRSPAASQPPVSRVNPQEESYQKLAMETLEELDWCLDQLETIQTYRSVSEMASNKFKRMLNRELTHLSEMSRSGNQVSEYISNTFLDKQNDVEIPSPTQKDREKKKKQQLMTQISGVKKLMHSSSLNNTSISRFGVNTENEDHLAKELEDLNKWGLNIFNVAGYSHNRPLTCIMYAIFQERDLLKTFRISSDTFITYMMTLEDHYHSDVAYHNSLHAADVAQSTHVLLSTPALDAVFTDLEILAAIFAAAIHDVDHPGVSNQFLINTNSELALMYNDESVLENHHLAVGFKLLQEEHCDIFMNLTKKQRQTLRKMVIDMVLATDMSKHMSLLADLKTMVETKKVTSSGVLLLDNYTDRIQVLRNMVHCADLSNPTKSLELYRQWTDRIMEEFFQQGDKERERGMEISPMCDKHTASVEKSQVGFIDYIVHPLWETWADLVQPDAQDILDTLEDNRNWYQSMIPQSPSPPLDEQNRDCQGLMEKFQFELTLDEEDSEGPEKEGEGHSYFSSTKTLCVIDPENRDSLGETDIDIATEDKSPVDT
Chain of Glucocorticoid receptor (Homo sapiens) (P04150 whole entry, looked up, the tested form may be a part): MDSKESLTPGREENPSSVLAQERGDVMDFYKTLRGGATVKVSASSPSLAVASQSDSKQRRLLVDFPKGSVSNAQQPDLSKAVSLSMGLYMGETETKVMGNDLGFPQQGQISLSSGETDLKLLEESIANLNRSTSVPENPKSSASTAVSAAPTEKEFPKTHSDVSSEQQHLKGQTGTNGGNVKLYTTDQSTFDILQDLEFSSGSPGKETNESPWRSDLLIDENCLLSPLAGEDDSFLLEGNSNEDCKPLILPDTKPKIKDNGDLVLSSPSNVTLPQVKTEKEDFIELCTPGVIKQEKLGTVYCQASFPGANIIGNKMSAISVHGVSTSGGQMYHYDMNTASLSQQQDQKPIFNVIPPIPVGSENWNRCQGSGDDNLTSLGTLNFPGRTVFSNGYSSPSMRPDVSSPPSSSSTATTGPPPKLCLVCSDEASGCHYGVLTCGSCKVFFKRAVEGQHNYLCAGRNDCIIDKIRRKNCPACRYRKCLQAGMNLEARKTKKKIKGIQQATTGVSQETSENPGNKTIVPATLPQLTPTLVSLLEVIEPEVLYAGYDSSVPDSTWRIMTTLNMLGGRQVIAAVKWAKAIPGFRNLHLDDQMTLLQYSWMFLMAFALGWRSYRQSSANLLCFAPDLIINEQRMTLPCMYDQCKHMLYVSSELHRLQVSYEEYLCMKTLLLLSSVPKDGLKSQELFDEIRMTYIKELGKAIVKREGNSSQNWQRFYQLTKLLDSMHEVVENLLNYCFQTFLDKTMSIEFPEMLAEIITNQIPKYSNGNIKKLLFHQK
Chain of Ubiquitin carboxyl-terminal hydrolase 1 (Homo sapiens) (O94782 whole entry, looked up): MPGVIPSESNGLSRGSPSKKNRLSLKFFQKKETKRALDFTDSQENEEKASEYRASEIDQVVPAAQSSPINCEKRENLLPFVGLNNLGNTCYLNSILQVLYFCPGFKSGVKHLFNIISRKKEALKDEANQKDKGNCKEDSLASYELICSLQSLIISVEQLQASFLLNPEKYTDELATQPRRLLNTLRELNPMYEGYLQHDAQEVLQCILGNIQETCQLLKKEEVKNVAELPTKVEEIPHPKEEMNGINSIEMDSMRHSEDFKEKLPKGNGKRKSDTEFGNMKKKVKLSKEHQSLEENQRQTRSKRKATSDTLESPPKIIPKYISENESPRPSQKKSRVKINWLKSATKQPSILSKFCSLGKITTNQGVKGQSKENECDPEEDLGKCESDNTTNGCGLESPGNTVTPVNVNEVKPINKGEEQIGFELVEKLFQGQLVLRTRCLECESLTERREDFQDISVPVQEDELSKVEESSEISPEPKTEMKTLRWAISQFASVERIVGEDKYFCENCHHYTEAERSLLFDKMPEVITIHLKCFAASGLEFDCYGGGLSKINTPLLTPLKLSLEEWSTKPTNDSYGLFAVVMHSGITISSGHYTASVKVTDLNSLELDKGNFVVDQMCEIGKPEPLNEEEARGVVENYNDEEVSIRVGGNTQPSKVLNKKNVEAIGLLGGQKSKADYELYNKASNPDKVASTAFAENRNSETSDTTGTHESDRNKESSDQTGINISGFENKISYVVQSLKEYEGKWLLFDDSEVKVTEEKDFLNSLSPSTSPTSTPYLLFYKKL
Chain of Cytochrome P450 1A2 (Homo sapiens) (P05177 whole entry, looked up): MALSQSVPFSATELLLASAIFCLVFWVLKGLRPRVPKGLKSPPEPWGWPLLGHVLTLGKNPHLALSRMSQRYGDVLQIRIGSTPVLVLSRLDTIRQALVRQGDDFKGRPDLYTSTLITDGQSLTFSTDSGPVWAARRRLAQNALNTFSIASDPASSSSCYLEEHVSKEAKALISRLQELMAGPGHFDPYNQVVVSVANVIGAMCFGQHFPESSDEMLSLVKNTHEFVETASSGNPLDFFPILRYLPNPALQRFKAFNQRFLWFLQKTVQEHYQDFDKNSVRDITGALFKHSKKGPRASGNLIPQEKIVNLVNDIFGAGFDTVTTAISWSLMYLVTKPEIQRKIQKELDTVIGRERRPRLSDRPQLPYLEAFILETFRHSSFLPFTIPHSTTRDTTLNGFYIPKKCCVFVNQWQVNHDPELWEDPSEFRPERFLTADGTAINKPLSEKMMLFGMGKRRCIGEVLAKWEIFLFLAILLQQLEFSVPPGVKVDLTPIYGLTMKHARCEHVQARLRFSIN
Chain of ATP-dependent 6-phosphofructokinase (Trypanosoma brucei brucei) (O15648 whole entry, looked up): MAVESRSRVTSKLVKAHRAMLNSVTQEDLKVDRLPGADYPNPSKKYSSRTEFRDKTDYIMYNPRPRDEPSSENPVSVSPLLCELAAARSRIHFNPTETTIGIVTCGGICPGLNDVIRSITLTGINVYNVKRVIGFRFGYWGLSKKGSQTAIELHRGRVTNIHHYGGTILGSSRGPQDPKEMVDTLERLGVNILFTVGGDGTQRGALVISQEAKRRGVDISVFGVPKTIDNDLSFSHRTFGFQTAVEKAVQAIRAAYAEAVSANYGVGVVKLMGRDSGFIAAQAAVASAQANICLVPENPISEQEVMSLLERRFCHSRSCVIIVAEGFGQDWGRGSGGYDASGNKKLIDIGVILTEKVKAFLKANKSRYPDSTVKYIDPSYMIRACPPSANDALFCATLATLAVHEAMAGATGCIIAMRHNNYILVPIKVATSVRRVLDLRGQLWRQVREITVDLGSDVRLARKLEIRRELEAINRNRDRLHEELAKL
Chain of Luciferin 4-monooxygenase (Photinus pyralis) (P08659 whole entry, looked up): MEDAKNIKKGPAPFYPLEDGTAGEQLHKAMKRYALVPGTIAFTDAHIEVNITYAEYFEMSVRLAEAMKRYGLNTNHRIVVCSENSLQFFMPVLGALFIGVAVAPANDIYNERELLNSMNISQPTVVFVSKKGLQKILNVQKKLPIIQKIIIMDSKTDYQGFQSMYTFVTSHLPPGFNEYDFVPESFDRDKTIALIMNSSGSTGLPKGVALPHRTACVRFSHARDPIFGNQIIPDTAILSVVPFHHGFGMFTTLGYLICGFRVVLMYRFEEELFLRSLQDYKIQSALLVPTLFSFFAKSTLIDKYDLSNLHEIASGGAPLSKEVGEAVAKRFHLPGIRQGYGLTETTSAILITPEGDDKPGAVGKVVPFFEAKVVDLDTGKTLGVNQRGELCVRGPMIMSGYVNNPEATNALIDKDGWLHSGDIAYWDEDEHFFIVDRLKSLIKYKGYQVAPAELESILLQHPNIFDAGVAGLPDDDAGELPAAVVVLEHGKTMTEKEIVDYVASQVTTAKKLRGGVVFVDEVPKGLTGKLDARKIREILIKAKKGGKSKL

Cn1cccc1C(=O)N1CCC2(CCCN(C(=O)Nc3cccc(F)c3)C2)CC1
6.22%: max response [5, 23]
inactive: activity change, negative = inhibition [1, 21] -15.3% | Potency [2] > 46 µM | Potency [3] | Potency [4] | activity change, negative = inhibition ([5]; at 57.5 µM (top of the series)) 5.97%
-2.38%: max response [5, 22]

COc1ccccc1CN1CC[C@@]2(CCCN(C(=O)c3ccco3)C2)C1
4.46%: max response [5, 22]
inactive: activity change, negative = inhibition [1, 21] -2.43% | activity change, negative = inhibition [6, 21] -21.8% | activity, negative = inhibition [7, 21] -8.66% | Potency [2] > 46 µM | Potency [3] | activity change, negative = inhibition ([5]; at 57.5 µM (top of the series)) 1.52%
8.6%: max response [5, 23]

N#Cc1ccc(CN2CCCC3(CCN(C(=O)c4cc(C(F)(F)F)cc(C(F)(F)F)c4)CC3)C2)cc1
18.7%: max response [5, 22]
inactive: activity change, negative = inhibition [1, 21] 16.4% | activity, negative = inhibition [7, 21] -17.3% | Potency [2] > 46 µM | Potency [3] | Potency [4] | activity change, negative = inhibition ([5]; at 57.5 µM (top of the series)) 1.75%
26.7%: max response [5, 23]

Cc1ccccc1-c1cncnc1N1CCNCC1
inactive: activity change, negative = inhibition [1, 21] -3.42% | activity change, negative = inhibition [6, 21] 10.1% | activity, negative = inhibition [7, 21] 1.91% | Potency [2] > 46 µM | Potency [3] | Potency [4] | activity change, negative = inhibition ([5]; at 57.5 µM (top of the series)) 10.2% | Potency [8]
18.8%: max response [5, 23]
11%: max response [5, 22]

CN(C)C(=O)c1ccc(-c2nc(NCc3cccnc3)c3ccccc3n2)cc1
active: Potency [9] 10 µM
24.6%: max response [5, 23]
inactive: activity change, negative = inhibition [6, 21] 9.73% | Potency [10] > 46 µM | Potency [2] > 46 µM | Potency [3] | Potency [4] | activity change, negative = inhibition ([5]; at 57.5 µM (top of the series)) 8.76% | Potency [8]
17%: max response [5, 22]

COc1ccccc1CN1CC[C@@]2(CCCN(C(=O)c3ccncc3)C2)C1
8.53%: max response [5, 22]
14.1%: max response [5, 23]
inactive: activity change, negative = inhibition [1, 21] -11.5% | activity change, negative = inhibition [6, 21] 3.54% | activity, negative = inhibition [7, 21] 0.423% | Potency [3] | Potency [4] | activity change, negative = inhibition ([5]; at 57.5 µM (top of the series)) 3.67%

O=C(c1cnccn1)N1CCC2(CCN(Cc3ccncc3)CC2)CC1
2.59%: max response [5, 22]
inactive: activity change, negative = inhibition [1, 21] -11.5% | activity change, negative = inhibition [6, 21] -19.7% | activity, negative = inhibition [7, 21] -8.42% | Potency [2] > 46 µM | Potency [3] | Potency [4] | activity change, negative = inhibition ([5]; at 57.5 µM (top of the series)) 3.75%
8.61%: max response [5, 23]

C[C@@H](CCc1ccccc1)NC[C@H](O)c1ccc(O)c(C(N)=O)c1
active: Potency [14] 10 µM
inactive: activity change, negative = inhibition ([1]; at 17.2 µM (top of the series)) 10.2% | activity change, negative = inhibition ([1]; at 38 µM (top of the series)) 8.69% | Potency [9] | activity change, negative = inhibition ([6]; at 17.2 µM (top of the series)) -19.2% | activity change, negative = inhibition ([6]; at 38 µM (top of the series)) -1.34% | activity, negative = inhibition ([7]; at 17.2 µM (top of the series)) -0.55% | activity, negative = inhibition ([7]; at 38 µM (top of the series)) 4.03% | Potency [10] > 46 µM and > 20.6 µM | Potency [2] > 46 µM and > 20.6 µM | Potency [3] | Potency [4] | outcome [11] | activity change, negative = inhibition ([5]; at 25.7 µM (top of the series)) -1.75% | outcome [12] | outcome [13] | Potency [15] | Potency [16] | Potency [17] | Potency [18] | Potency [19] | Potency [20]
-10.3%: max response [5, 22]
-13.3%: max response [5, 23]
